Test results reported in the supplement of paper PMC12632987.

Each binder was assayed against GABARAPL2, P60520 (assay: median log2 fold change of GCK-ALFA target abundance (FLAG IP / Myc IP barcode read proportion) (log2 ratio); each designed protein is fused to an ALFA-tag nanobody in HEK293 cells to bring the named protein to FLAG-tagged glucokinase (GCK); Myc marks an untargeted standard; higher = target protein stabilised (more abundant)). Conditions: target protein: 3xFLAG-MCP-GCK-ALFA reporter; HEK293 landing pad (RPLP).
How it was run: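 Binders fused to an ALFA nanobody were recombined as a library into HEK293 landing-pad cells, which were induced with 2 μg mL^−1 doxycycline and then transfected to express a FLAG-tagged target and a Myc-tagged standard. After 48 h, circular RNA barcodes recovered by anti-FLAG and anti-Myc immunoprecipitation of lysates were reverse transcribed, amplified and sequenced. Each binder's target abundance is the median log2 ratio of FLAG to Myc barcode read proportions, from barcodes present at ≥10^−7 in both replicates, binders carrying ≥3 barcodes per replicate, a 10^−6 pseudocount and pooled replicates.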

GABARAPL2, P60520, sequence (P60520 whole entry, the tested form may be a part): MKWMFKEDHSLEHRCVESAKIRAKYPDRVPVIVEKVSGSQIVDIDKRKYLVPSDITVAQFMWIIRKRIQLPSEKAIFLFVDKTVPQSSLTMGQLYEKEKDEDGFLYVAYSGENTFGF

Binder | median log2 fold change
GBRAPL2_106_7269 (protein) EELKELLEKLKELKEKIEELLEKAEEKDEELYDETIELADEVTRLAIELGLDEVAALIADAANDIFEALENPEERKEDLEEALEDVEEAIKLVEEEIKKE | -0.274
GBRAPL2_0_7255 (protein) LEEVLKKMKESSIEEAVELAKEEADRLVADPSVTPEEFEEAAVALLEVLAEKAKEEKTEEALELLEEAVDYLTELAKKVDPDVAAFIDTYGGSLLYELEE | -0.088
GBRAPL2_128_7272 (protein) MKLVEITINIKDEESYNLAIEILDRIAEKSSPEVADLADAAKDAAEIAAENGYDEKVVVVDVLSEEEAEELKKIYEEIKKELGEEKVKSVVELEITDIEP | -0.21
GBRAPL2_0_7259 (protein) LEEVLEEMKELSIEEAAELAKKYVKELVADPSVTPEQFLEAAEALLEVLAEKVKEEKTEEALEIFDEAVDYFTEEAKKIDPETAAAVATYGGSLLYEIES | 0.154
GBRAPL2_106_7265 (protein) SGLEELLKLLEEALEKAKKLPEAFKKGDEEAVDELLELLDEATRLAIELGLDEVAALVAAAFDDVFAASEDPETAEEDFEEAIEDLEEAKELVEKRLEEE | -0.285
GBRAPL2_0_7260 (protein) MEEVLEKMKKLSLEEATKLAKEYLEKLRADPNVTKEEFEEAAEKLLEVLAEKAKKEKTEEALELFDEFVDYFTELAKKIDPNLAAYIASYGGSLLYEIES | 0.248
GBRAPL2_0_7244 (protein) MEELLKRLLSLSLEEAKKEIKELAEKVIKLIREKPEEGIKAAEELMEVFAEVLVERKDEELEEVVEEAVDAIVEEVAKVDPNAAAYIDAIFGSAIMEVEG | -0.291
GBRAPL2_0_7257 (protein) MEEVLKKMKELSIEEAAKLAKEEIEKLVADPSVTVEELEEAIEKLLEVLAEKVKEEKTEEALEILDEFVDYATELAAKVDPNLAAYVASYGGSLLYELEE | -0.0513
GBRAPL2_0_7254 (protein) MEKLLKELLSLSVEEAQKAIKEEAEKVVKYLKEDPEKGLEKAEELAEVFAELLKERKDEKLEETIEEAIDKIVKEAAKIDPNKAAYIAAIIGSALYEVES | 0.0528
GBRAPL2_0_7251 (protein) MEELLEELLSLSLEEAKKKIKELAEKVIKLIKEDPEKGLEEAEKLAKVFAEYLIETKNEELEKVIDEAIDKIVKEVAKIDPNKAAYIDAIIGSAIMEVES | -0.108
GBRAPL2_0_7256 (protein) LEEVLEEMKKLSIEEAAKLAKEYAEKLLADPSVTPEEFLEAIEKLLEVLAEKVKEEKTEEALEIFEEAVDYFTALAAKIDPNLAADVATYGGSLLYEIEE | 0.0867
GBRAPL2_106_7266 (protein) EKLEELKKLLEEALELAKKLPEAFKAGDEEAIDELLDLLDEATRLAIELGLDEVAALVADAFDNVFAASEDPETAEEDFKEAIKNLEEALKLVEEELKKL | 0.00104
GBRAPL2_0_7258 (protein) LEEILKEMKTLSIEEAAELAKEEAERLVADPSVTPDEFEAAAFAMLEVLAEKVKKEKTEEALEIFDEAVDHFTALAAKIDPLTAAAVATHGGSLIYEIES | -0.0288
GBRAPL2_0_7243 (protein) MEELLKELLSLSLEEAKAAIKELAEEAIKLIREDPEKGIKYAEELMEVFAEVLEKRKDEELLKVIEEAVEKIVEEVAKVDPNEAAYIDAIFGSAVMEVEG | 0.0124
GBRAPL2_0_7241 (protein) MEELLKRLLSLSLEEAKAEIKRLAEEVIKLIKEDPEKGKKEAEELVEVFAEYLIKSKNEELLEVIEEEVDKIVKEVAKIDPNFAAYLDSIIGSAIAEVES | 0.00211
GBRAPL2_0_7242 (protein) MEELLEELLSLSLEEAKARIRELAEEAIKLLKEDPEEGKKYAEELVEVFAEVLEKTKNEELREVIEEEVDRIVKEAAEIDPNFAAYLASIMGSAIYEVES | 0.159

Binder | median log2 fold change
GBRAPL2_128_7270 (protein) MKIVELDVNVKDEESYELALEILDEIAKNSSPEVKDLAEAARDLVEEAKKRGFGENVTAVDILSDEDAEELKKIYEELKKKYGEEKVNSVLELEISDVPP | -0.268
GBRAPL2_106_7264 (protein) EGLEKARKLAKEALEKAKKLPEAFKKGDEEAIDELLELLDELTRLAIELGLDEVAALVADAFDNVFAASEDPETAEEDLEEAIKDLEEALKLIEKKIKEL | -0.195
GBRAPL2_0_7247 (protein) MEELLKELLELSVEEAKKKIKELAKKAVELIKKDPEKGLEEAEKLAEVFAEYLEETKNEELAEAVDEAARLLVEEAEKVDPNAAAYIASEVGSALLDLEM | -0.0333
GBRAPL2_128_7271 (protein) KKIVEIDVDIKDEESYNLALEILDEISENSSPEVKKLADAAKDLVESAKEEGFGENVTAVDILSDEEAALLQKIYEEIKKKYGKEKVNSVVKLDISDVPP | -0.852
GBRAPL2_0_7246 (protein) MEELKKELLSLSLEEAKKKIKELAEKVIKLIKEDPEKGIEEAEKLTEVFAEVLVERKDEELKKVVEEAVEKIVEEVKKVDPKAAAYIDAIYGSALMEVEG | 0.169
GBRAPL2_0_7248 (protein) MEELLKELLSLSTEERKKKIKELAKEAVKLIKEDPEKGLEAAIELAEVFAKVIEETKNEEIAEVVDEAIDLIVKEAAEVDPNAAAEIASIVGSALLELEM | 0.0975
GBRAPL2_0_7262 (protein) MEKVLEEMEKLSIEEAAKLAKEYAEKLKADPSVSPEQFEEAVLALLEVLYKKVKKEKTEKALEIFEEAVDYFTELAAEVDPNLAAYVDSYAGSLIMELEE | 0.203
GBRAPL2_0_7252 (protein) MEELLKELLSLSLEEAKAAIEKLAEEVIKLIEKDPEKGLKAAEELAEVFAEYLIERKNEELEEAIVKAIDKLVKEVAKVDPNKAAYIDSIIGSAIMEVEG | 0.0463
GBRAPL2_0_7250 (protein) MEELLKELLSLSLEEAKKKIKELTEEVIKLIEKDPKKGLEKAIELAEIFAEYLIERKNEELEEVIDEAIDKLVKKVAEVDPNEAAYIDAIIGSAIMEVEG | -0.0651
GBRAPL2_106_7268 (protein) KKLEEILEELEEALELVEELLERAEEKDEELLDETLELLDRVTRLAIEAGLDEVAALVADAANDVFAAEEDPENRKEYLERAKEDLEEAIKLVKEKIKEA | -0.012
GBRAPL2_0_7249 (protein) MEEELKELLSLSTEEAKKKIKEKAKEVIELIKKDPEEGLKAAEELAEIFAEYLEKTKNEELEEVIDEAIDEIVKEVAKVDPNEAAYIDAIIGSAIMEVEG | -0.0458
GBRAPL2_106_7267 (protein) EKLKELLKQLEELAKKIEELLKKADENDEELIDETLELLNEATRQAIEAGLDEVAALLADAFNHVFEAKENPEERKENLEEALKDVKEAIKLVKKKIKEA | 0.226
GBRAPL2_0_7261 (protein) MEEVLEKMKKLSIEEAAKLAKEYLEKLRNDPSVTPEEFEEAALKILEVLAEKVKKEKTEEALEIFEELVDYATKLAAEIDPNLAAYIDSYGGSLIMELEE | 0.0589
GBRAPL2_0_7253 (protein) KEELLEKLLSLSIEEAIKEVKKLAEEVIKYIKEKPEEGLKKAEELAEIFAELIEARKDEKLIKAVEEAIEKIVEEAKKIDPNEAAYIASIIGSALYEVES | 0.152
GBRAPL2_0_7245 (protein) MEELLEKLLSLSLEEAKKKIKELAEKAIKLIKEDPEKGIKEAEKLAEVFAEVLEKRKDEELLKVIEEAIDKIVKEVAKVDPNAAAYIDAIFGSAIMEVEG | 0.154
GBRAPL2_0_7263 (protein) LEKVLEEMKKLSIEEAKKLAKEYLEKLRDDPSVTPEEFLEAALKILDVLYEKVKKEKTEEALEIFEEFRDFAVELAAKVDPNIAAEVDSYAGSLIMELEE | 0.11
